Here are results for 17 compounds from ChEMBL document CHEMBL1961873, “Compounds: GSK PKIS; Assays: Nanosyn kinase panel” (2012).

For assay [1], the target named is MAP/microtubule affinity-regulating kinase 3 (Homo sapiens) (UniProt P27448). As to conditions: at 1 µM.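 Also: reported values are averaged percent inhibition of MARK3.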
The target of assay [2] is T1, MAP/microtubule affinity-regulating kinase 4 (Homo sapiens) (UniProt Q96L34).
T1 sequence (whole entry): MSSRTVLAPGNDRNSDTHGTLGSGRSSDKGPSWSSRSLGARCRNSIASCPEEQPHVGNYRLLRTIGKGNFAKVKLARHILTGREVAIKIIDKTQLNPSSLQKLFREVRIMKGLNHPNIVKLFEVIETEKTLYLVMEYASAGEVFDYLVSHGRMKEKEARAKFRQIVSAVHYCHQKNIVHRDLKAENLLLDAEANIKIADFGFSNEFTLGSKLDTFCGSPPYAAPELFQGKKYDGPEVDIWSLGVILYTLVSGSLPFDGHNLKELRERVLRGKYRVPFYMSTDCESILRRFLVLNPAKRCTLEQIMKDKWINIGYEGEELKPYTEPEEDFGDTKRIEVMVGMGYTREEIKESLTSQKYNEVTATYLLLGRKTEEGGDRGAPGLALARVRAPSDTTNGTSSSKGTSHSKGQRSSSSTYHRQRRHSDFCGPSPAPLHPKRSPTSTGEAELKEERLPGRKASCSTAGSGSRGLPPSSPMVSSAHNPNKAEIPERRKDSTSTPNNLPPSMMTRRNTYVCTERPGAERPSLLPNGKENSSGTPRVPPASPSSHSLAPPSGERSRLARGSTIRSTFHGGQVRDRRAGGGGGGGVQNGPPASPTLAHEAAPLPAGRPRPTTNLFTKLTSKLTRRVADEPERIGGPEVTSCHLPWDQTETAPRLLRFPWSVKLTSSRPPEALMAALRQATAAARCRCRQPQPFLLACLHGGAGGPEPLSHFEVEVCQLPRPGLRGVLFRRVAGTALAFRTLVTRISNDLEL
As to conditions: at 0.1 µM.

Assay [3] deals with T1, MAP/microtubule affinity-regulating kinase 4 (Homo sapiens). As to conditions: at 1 µM.
The target in assay [4] is Maternal embryonic leucine zipper kinase (Homo sapiens) (UniProt Q14680). As to conditions: at 0.1 µM.
Chain of Maternal embryonic leucine zipper kinase (Homo sapiens) (Q14680 whole entry, looked up): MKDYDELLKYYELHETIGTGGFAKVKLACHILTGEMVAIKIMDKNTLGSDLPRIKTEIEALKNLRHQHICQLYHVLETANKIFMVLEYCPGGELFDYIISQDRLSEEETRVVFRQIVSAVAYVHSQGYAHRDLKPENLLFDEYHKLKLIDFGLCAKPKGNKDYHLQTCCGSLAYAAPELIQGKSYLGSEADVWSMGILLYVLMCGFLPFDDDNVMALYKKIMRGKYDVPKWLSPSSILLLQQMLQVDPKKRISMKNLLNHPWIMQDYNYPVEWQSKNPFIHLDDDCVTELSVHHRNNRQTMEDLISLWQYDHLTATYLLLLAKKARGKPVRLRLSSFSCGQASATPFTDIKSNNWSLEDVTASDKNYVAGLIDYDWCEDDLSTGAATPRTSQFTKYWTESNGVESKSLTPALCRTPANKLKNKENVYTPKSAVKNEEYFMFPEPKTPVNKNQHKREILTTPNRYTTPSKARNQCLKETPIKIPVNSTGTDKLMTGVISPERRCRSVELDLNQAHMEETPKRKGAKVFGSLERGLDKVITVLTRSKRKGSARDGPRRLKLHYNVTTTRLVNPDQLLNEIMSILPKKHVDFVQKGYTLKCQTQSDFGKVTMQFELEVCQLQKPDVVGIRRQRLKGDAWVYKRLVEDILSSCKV
Assay [5] has the same target. As to conditions: at 1 µM.
Assay [6] addresses MAP kinase-interacting serine/threonine-protein kinase 1 (Homo sapiens) (UniProt Q9BUB5). The note with it: at 0.1 µM.
For assay [7] the target is unchanged. The note with it: at 1 µM.
Assay [8] addresses MAP kinase-interacting serine/threonine-protein kinase 2 (Homo sapiens) (UniProt Q9HBH9). As to conditions: at 0.1 µM.
Assay [9] shares this target. As to conditions: at 1 µM.
The target in assay [10] is Serine/threonine-protein kinase MARK2 (Homo sapiens) (UniProt Q7KZI7). The note with it: at 0.1 µM.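 Also: mean percent inhibition of PAR-1Balpha kinase activity, reported from the GSK PKIS screen.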
Chain of Serine/threonine-protein kinase MARK2 (Homo sapiens) (Q7KZI7 whole entry): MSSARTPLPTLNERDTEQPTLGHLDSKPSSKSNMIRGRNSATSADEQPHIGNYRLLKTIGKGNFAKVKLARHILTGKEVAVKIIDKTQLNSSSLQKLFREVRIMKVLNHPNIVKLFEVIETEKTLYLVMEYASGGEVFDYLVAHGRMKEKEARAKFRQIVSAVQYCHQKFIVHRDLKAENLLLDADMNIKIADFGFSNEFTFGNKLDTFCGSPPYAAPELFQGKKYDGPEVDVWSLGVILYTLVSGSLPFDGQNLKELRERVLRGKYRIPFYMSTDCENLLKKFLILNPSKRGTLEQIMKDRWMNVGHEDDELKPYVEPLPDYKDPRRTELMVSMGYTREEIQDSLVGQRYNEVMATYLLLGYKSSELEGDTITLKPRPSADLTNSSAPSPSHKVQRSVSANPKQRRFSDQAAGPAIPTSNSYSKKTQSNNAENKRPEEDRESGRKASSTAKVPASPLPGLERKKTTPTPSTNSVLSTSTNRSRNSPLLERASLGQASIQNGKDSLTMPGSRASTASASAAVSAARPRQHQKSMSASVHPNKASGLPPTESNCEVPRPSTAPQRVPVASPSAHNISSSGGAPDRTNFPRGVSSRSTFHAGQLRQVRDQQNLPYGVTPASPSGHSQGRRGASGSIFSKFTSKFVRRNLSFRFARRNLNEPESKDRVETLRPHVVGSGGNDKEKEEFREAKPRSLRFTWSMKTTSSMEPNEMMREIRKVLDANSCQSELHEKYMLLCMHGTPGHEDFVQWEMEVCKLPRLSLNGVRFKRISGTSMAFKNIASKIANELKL

Chain of MAP kinase-interacting serine/threonine-protein kinase 2 (Homo sapiens) (Q9HBH9 whole entry, looked up): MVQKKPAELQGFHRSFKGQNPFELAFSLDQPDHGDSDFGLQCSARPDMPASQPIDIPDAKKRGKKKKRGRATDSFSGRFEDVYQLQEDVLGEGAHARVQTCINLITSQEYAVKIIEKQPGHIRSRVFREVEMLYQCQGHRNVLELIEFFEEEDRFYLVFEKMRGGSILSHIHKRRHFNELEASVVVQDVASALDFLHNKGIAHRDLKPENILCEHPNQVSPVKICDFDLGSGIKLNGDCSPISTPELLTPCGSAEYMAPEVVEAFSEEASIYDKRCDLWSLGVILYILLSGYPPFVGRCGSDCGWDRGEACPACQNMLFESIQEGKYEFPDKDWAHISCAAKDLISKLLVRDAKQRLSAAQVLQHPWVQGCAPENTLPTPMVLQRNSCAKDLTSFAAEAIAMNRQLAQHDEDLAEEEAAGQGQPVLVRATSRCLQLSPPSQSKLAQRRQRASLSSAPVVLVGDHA
Chain of MAP/microtubule affinity-regulating kinase 3 (Homo sapiens) (P27448 whole entry, looked up): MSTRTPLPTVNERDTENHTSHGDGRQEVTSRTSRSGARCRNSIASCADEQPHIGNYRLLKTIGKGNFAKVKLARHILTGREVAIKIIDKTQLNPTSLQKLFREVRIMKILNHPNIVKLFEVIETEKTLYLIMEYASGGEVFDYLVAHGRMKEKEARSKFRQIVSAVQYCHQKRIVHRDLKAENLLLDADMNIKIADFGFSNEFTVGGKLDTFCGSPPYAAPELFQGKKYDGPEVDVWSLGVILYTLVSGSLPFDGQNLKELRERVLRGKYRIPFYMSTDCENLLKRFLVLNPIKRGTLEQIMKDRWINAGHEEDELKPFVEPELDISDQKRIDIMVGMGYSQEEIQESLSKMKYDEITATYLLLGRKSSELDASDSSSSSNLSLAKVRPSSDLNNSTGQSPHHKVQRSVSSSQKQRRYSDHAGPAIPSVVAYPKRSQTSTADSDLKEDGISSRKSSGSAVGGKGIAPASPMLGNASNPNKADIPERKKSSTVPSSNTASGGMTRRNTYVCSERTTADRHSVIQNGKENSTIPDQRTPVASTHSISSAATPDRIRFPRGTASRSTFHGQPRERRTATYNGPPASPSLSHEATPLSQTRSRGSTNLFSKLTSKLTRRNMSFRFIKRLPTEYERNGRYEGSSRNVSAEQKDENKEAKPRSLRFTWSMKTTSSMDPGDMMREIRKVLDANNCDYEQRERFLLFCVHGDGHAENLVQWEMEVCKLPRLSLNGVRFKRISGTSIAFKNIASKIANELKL
Chain of MAP kinase-interacting serine/threonine-protein kinase 1 (Homo sapiens) (Q9BUB5 whole entry, looked up): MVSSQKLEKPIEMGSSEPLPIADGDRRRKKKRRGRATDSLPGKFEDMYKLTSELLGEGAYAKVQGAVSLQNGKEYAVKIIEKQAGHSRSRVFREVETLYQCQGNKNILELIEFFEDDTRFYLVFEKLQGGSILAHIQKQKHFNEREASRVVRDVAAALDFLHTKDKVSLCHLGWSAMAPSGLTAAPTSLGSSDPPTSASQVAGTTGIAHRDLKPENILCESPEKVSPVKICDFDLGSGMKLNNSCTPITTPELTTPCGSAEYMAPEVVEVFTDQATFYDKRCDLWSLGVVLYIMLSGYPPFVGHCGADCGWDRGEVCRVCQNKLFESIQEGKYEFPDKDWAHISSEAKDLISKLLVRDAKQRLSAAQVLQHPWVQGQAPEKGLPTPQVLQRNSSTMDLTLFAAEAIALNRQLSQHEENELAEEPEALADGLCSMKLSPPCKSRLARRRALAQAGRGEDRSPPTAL

In general, inhibition refers to the change of the read-out against control, counted positive when it falls. For `COc1cccc(-n2nc(C)c3c(N/N=C(\C)c4ccncc4)ncnc32)c1`, the inhibition in assay [1] is 0.26%; in [2], -0.19%; in [3], -0.43%; in assay [4], -0.32%; in assay [5], 1.96%; in assay [6], 0.47%. Moreover, the inhibition was 1.1% in [7], -0.51% in [8], 0.76% in assay [9] and -0.2% in assay [10].
As for `NS(=O)(=O)c1ccc(Nc2cc(-c3cccc(O)c3)n[nH]2)cc1`, the inhibition in assay [1] turned out to be 32.5%; in assay [2], 3.4%; in assay [3], 9.85%; in assay [4], 4.37%; in assay [5] it was 7.45%; in assay [6] it was 3.01%. Moreover, the inhibition was found to be 7.14% in assay [7], 0.45% in assay [8], 5.79% in assay [9] and 1.86% in assay [10].
As to `CC(C)c1ccc2c(c1)NC(=O)/C2=N/Nc1ccc(S(N)(=O)=O)cc1`, the inhibition is -2.09% in assay [1]; -0.86% in assay [2]; 0.13% in assay [3]; 0.88% in [4]; 0.52% in [5]; 1.43% in assay [6]. The inhibition in assay [7] was 2.29%; in assay [8], 0.22%; in assay [9] it was 2.57%; in assay [10], -1.41%.
As for `Cc1cc(Cl)cc2c1NC(=O)C2=NNc1ccc(S(N)(=O)=O)cc1`, the inhibition in assay [1] was 1.21%; in [2], -0.63%; in assay [3], -0.34%; in [4], 0.8%; in assay [5], 0.86%; in assay [6] it was 1.47%. Further, the inhibition in [7] is 6.58%; in [8], 1.41%; in assay [9] it was 4.45%; in assay [10], 0.48%.
Consider `COc1ccc2ncnc(Nc3ccc(OCc4ccccc4)cc3)c2c1`, for which the inhibition in assay [1] is 3.15%; in [2], 0.07%; in assay [3], -0.37%; in assay [4] it was -0.28%; in assay [5], 2.03%; in assay [6], 2.24%. Further, the inhibition in assay [7] worked out at 7.43%; in [8] it was 1.39%; in assay [9] it was 11.3%; in [10] it was 0.5%.
For the compound `Cc1cc(-c2ccccn2)cc(C)c1/C=C/c1cncc(-c2nn[nH]n2)c1`, the inhibition in [1] was determined as 7.09%; in assay [2], 2.52%; in [3], 3.91%; in assay [4] it was 4.28%; in assay [5] it was 9.19%; in [6], 2.08%. Also, the inhibition in assay [7] came out at 3.07%; in assay [8], 0.76%; in assay [9] it was 2.73%; in assay [10], 1.02%.
Take `Cc1ccc(O)cc1Nc1ccnc2ccc(S(C)(=O)=O)cc12`: the inhibition turned out to be 4.85% in assay [1]; 2.23% in assay [2]; 1.71% in [3]; 4.23% in [4]; 9.23% in assay [5]; 3.85% in [6]. Moreover, the inhibition in [7] was 12.2%; in assay [8], 1.97%; in assay [9], 9.18%; in assay [10], 2.65%.
Consider `[O-][S+]1CCN(Cc2ccc(-c3ccc4ncnc(Nc5ccc(OCc6ccccc6)c(Cl)c5)c4c3)o2)CC1`, for which the inhibition in [1] came to 2.17%; in assay [2] it was 1.29%; in assay [3], 2.1%; in [4], 2.37%; in assay [5] it was 5.78%; in assay [6] it was 1.69%. Moreover, the inhibition in assay [7] is 5.98%; in assay [8], 0.13%; in assay [9], 8.54%; in assay [10], 0.59%.
`ON=C1CCc2cc(-c3nc(C4CCNCC4)[nH]c3-c3ccncc3)ccc21`: the inhibition in [1] was 3.01%; in [2], 0.47%; in assay [3] it was 1.99%; in assay [4] it was -0.02%; in assay [5], 1.75%; in [6] it was 0.86%. The inhibition in assay [7] is 3.6%; in assay [8], 0.66%; in [9], 0.78%; in assay [10] it was -1.2%.
As to `FC(F)(F)c1ccc(-c2nn3ncccc3c2-c2ccnc(Nc3ccc4c(c3)OCCO4)n2)cc1`, the inhibition was 11.2% in [1]; 4.98% in assay [2]; 6.4% in [3]; -0.41% in assay [4]; -0.13% in assay [5]; 6.66% in assay [6]. Besides, the inhibition in assay [7] stood at 10.9%; in assay [8], 6.24%; in assay [9], 9.7%; in assay [10], 6.43%.
Turning to `COc1cc(/C=N/Nc2ncnc3c2cnn3C(C)C)ccc1O`, the inhibition in [1] worked out at 0.41%; in assay [2], 0.37%; in assay [3], 4.17%; in [4], 26.7%; in assay [5] it was 80.3%; in [6], 1.07%. Moreover, the inhibition in assay [7] is 5.78%; in assay [8], 1.33%; in assay [9] it was 2.77%; in [10] it was -0.89%.
In the case of `NS(=O)(=O)c1ccc(N/N=C2\C(=O)Nc3ccc(Cl)cc32)cc1`, the inhibition in assay [1] worked out at 13.2%; in assay [2], 2.09%; in assay [3], 11.2%; in assay [4], 3.75%; in assay [5] it was 8.5%; in assay [6], 2.08%. For the same compound, the inhibition is 10.1% in assay [7], 1.59% in assay [8], 5.65% in assay [9] and 0.41% in [10].
Take `Oc1cccc(-c2nc(-c3ccccc3)[nH]c2-c2ccncc2)c1`: the inhibition in assay [1] worked out at 6.43%; in assay [2] it was 1.16%; in [3], 2.71%; in assay [4], 4.46%; in assay [5] it was 5.5%; in assay [6], 5.55%. Moreover, the inhibition in assay [7] was 25.6%; in [8] it was 1.57%; in assay [9] it was 14.8%; in assay [10], -0.88%.
As to `COc1cccc(-n2ncc3c(N/N=C/c4ccc(S(C)(=O)=O)cc4)ncnc32)c1`, the inhibition in assay [1] is 4.26%; in assay [2] it was 1.03%; in assay [3] it was 3.52%; in assay [4] it was 3.61%; in [5] it was 4.85%; in assay [6], 23.2%. Also, the inhibition in assay [7] was 34.2%; in assay [8] it was 16.7%; in assay [9], 23.9%; in assay [10], 0.16%.
For `Cc1ccc2c(c1)/C(=N/Nc1ccc(S(N)(=O)=O)cc1)C(=O)N2`, the inhibition in assay [1] was 3.82%; in assay [2], 1.51%; in [3], 7.46%; in assay [4], -0.41%; in [5], 6.27%; in assay [6], 0.02%. In addition, the inhibition in assay [7] is 0.54%; in assay [8], -0.44%; in assay [9], 0%; in assay [10], -0.42%.
For the compound `COc1cccc(-n2ncc3c(N/N=C/c4ccc(C)cc4)ncnc32)c1`, the inhibition in assay [1] was determined as 6.9%; in [2], 2.42%; in [3], 5.11%; in assay [4] it was 5.47%; in assay [5] it was 12.6%; in assay [6], 4.37%. For the same compound, the inhibition is 9.69% in [7], 3.79% in assay [8], 11.2% in assay [9] and 2.05% in assay [10].
`Nc1ccc(C#Cc2cncnc2Nc2ccc(OCc3cccc(F)c3)c(Cl)c2)cc1`: the inhibition worked out at 2.52% in assay [1]; 2.36% in assay [2]; 1.95% in [3]; 2.97% in [4]; 1.48% in assay [5]; 2.04% in assay [6]. The inhibition in assay [7] is 10.7%; in assay [8] it was 0.63%; in assay [9], 7.26%; in assay [10] it was -0.22%.
